An excerpt weighted towards active compounds, which were near 2.4% of everything screened.
D2 PAM-1 = D2 dopamine receptor (human) potentiation; 340,000 compounds, 0.34% hits; potentiation, % at 10 µM; HEK293 T-REx D2, calcium flux, EC20 dopamine potentiation; P14416;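 active = potentiation over 3 SD above the plate norm, cut at about 30% in these data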
Target sequence (P14416 whole entry, looked up): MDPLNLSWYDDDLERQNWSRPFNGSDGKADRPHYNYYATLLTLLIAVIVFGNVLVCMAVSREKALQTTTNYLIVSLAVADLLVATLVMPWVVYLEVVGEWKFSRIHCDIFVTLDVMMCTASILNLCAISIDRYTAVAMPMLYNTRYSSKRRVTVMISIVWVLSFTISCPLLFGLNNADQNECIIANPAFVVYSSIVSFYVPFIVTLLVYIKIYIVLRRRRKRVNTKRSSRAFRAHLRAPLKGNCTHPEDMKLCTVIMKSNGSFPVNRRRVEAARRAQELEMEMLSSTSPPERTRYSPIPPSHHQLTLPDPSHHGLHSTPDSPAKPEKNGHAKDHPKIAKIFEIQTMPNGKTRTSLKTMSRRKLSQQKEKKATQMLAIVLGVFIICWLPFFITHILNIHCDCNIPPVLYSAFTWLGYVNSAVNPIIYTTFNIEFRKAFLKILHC
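Tetracycline-induced HEK293 T-REx cells force-coupled to calcium signalling expressed D2; compounds were pin-added after a 10 s baseline, read kinetically 180 s, then an EC20 dopamine challenge followed with a further 180 s calcium read.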
D2 ag-1 = D2 dopamine receptor (human) agonism | activation, % at 2 µM | P14416 | 340,000 compounds, 0.53% hits | HEK293 T-REx D2 cells, calcium flux agonist mode | AID 485358;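 active = activation over 3 SD above normal in the single-dose calcium agonist read, cut at about 30% in these data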
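Agonism scored from kinetic calcium signal (1 read/sec, 180 s) following compound pin transfer, after a 10 s baseline. Cells: HEK293 Trex line expressing inducible D2 receptor coupled to calcium, dye-loaded after overnight culture at 30 C.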
D2 ag-2 = agonists of human D2 dopamine receptor (beta-arrestin); DiscoveRx PathHunter D2 beta-arrestin, luminescence, 90 min; 100% = 57 uM dopamine signal; activation, % (test concentration not listed); 360,000 compounds, 0.084% hits; AID 624465; in the data active = activation above about 40%
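Agonist mode: compounds alone added to overnight-plated D2 PathHunter cells for 90 min at 37 C, with 57 uM final dopamine (EC100) defining full response. Beta-arrestin recruitment detected by chemiluminescent reagent, read after 1 h at ambient temperature.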
D2 antagonist = D2 dopamine receptor (human) antagonism | HEK293 TREx D2 cells, calcium flux, dopamine EC80 | inhibition, % at 10 µM | 340,000 compounds, 2% hits; in the data active = inhibition above about 30%; inactive = below that, where a call was filed
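Calcium mobilization kinetics were recorded at 1 s intervals in tetracycline-induced HEK293 T-REx D2 cells, first for 180 s after compound addition and then 180 s after EC80 dopamine.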
D2 PAM-2 = potentiates the human D2 dopamine receptor allosterically; 360,000 compounds, 0.23% hits; P14416; DiscoveRx D2 beta-arrestin cells, luminescence, 90 min; 100% = 57 uM dopamine signal; potentiation, % (test concentration not listed); in the data active = potentiation above about 50%
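D2 cells co-treated with compound plus 50 nM dopamine (EC20) for 90 min at 37 deg C to detect potentiation. Beta-arrestin recruitment was read as enzyme-fragment luminescence after 1 h at ambient temperature. Full response was set by 57 uM dopamine.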
Hits are given with their value; – = inactive; ? = inconclusive; · = not tested or not shown.

SMILES	D2 PAM-1	D2 ag-1	D2 ag-2	D2 antagonist	D2 PAM-2
COc1cccc(-n2sc3c(c2=S)-c2cc(OC)ccc2NC3(C)C)c1	–	–	–	–	–
COc1ccc(C(=O)NCCCCCCNC(=O)c2ccc(OC)cc2)cc1	–	–	–	–	–
CC(=O)c1c(N2CCN(Cc3ccccc3)CC2)[nH]c(-c2ccccc2)nc1=S	–	–	–	73	–
CCCc1nnc(SCC(=O)N2CCCC2)n1Cc1ccco1	–	40	–	–	–
CCCN1CCN(CCCNC(=O)Cn2c(-c3cccs3)cc3ccccc32)CC1	–	–	·	·	·
OCC1CCCCN1C(=S)NCc1ccco1 (stereo not drawn)	–	–	–	–	?
CCN(CC)C(=O)Cn1c(=O)n(-c2ccc(OC)cc2OC)c(=O)c2c(C)c(C(=O)N(CC)CC)sc21	–	–	·	·	·
COc1cc(OC)cc(-c2nc3nc(C)c(CCC(=O)Nc4ccc(F)cc4F)c(C)n3n2)c1	–	·	·	·	·
COc1cccc(CNC(=O)Cn2c(C)c3cnn(-c4ccccc4)c(=O)c3c2C)c1	–	–	·	·	·
O=C(Nc1nccs1)C1CC(=O)N(Cc2ccco2)C1 (stereo not drawn)	46.3	–	–	–	–
Cc1cc(C)cc(N(CC(=O)N2CCCCCC2)S(C)(=O)=O)c1	–	–	–	34.2	–
COc1cc(NS(=O)(=O)c2ccc(NC(=O)/C=C/c3ccc([N+](=O)[O-])cc3)cc2)ncn1	–	–	–	–	101.6
CCc1nc2ccc(C(=O)N(C)Cc3ccccc3)cn2c1N(C)Cc1ccc(OC)cc1	·	·	–	·	–
Cc1ccc(CNc2ncnc3cc(Cl)ccc23)cc1	–	–	–	–	–
CCN1CCCC1CNC(=O)c1cc(NC(C)=O)c(N(C)C)cc1OC (stereo not drawn)	–	–	–	69.3	–
Cc1c(C(=O)NC2CCN(Cc3ccccc3)C2)oc2ccc(Br)cc12 (stereo not drawn)	–	–	–	38	–
CCc1ccc(NC(=O)Cn2ccn(-c3ccc(C)c(C)c3)c(=O)c2=O)cc1	–	–	·	·	·
O=C(c1cc(COc2c(F)cccc2F)on1)N1CCC(c2ccccc2Cl)C1 (stereo not drawn)	32	–	–	–	–
CCc1ccc(-n2c(=O)c3c(C)c(C(=O)N(C)C)sc3n(CC(=O)NCC3CCCO3)c2=O)cc1 (stereo not drawn)	–	–	–	–	–
C=CCOc1c(Br)cc(/C=C(\C#N)C(N)=O)cc1OC	–	–	–	–	–
Fc1ccc(Nc2nc3nonc3nc2Nc2cccc(C(F)(F)F)c2)cc1	–	·	·	·	·
O=S(=O)(Nc1cccc2ccccc12)c1cccs1	–	–	91	–	–
CCOc1ccc(N/C=C/C(=O)c2ccc(OC)cc2)cc1	–	–	–	–	–
O=C1c2oc3ccccc3c(=O)c2C(c2ccc(Br)cc2)N1c1ccccn1 (stereo not drawn)	–	–	·	·	·
O=C(COC(=O)c1cc(-c2cccs2)nn1-c1ccccc1)Nc1ccc(Cl)c([N+](=O)[O-])c1	–	–	–	44	–
SMILES	D2 PAM-1	D2 ag-1	D2 ag-2	D2 antagonist	D2 PAM-2
Cc1cc(C)cc(NC(=O)C2CC3CCC2C3)c1 (stereo not drawn)	–	–	–	56	–
CCOc1ccc(C(=O)NCC(=O)OCc2c(C)noc2C)cc1OCC	–	–	–	37.1	–
O=C(Nc1ccc(S(=O)(=O)N2CCCCC2)cc1)c1ccc(CN2CCOCC2)cc1	42	·	–	·	–
O=C1CC(c2ccco2)CC(O)=C1C=NCCN1CCNCC1 (stereo not drawn)	–	–	–	–	–
COc1cc(OC)c(NC(=O)N2CCc3cc(S(=O)(=O)N4CCC(C)CC4)ccc32)cc1Cl	–	–	·	·	·
COc1cccc(CN(C(=O)c2oc3cc(C)ccc3c2C)C2CCS(=O)(=O)C2)c1 (stereo not drawn)	–	·	·	·	·
CC1(C)N=C(c2ccc(F)cc2)C(=O)N1CC(=O)Nc1ccccc1Cl	–	–	·	·	·
Cc1ccc(NS(=O)(=O)c2ccc3c(c2)CCC(=O)N3)cc1	–	–	–	65	–
COc1cccc(CC(=O)Nc2sc3c(c2C(N)=O)CCCC3)c1	–	–	–	39.3	–
Cc1cn2c(=O)cc(COC(=O)c3cccc(NC(=O)COc4ccccc4)c3)nc2s1	–	–	·	·	·
CCOC(=O)c1ccc(NC(=O)CN2C(=O)NC3(CCCCCCC3)C2=O)cc1	–	–	–	38	–
COc1ccc(OC)c(NC(=O)C2CCN(S(=O)(=O)c3c(C)noc3C)CC2)c1	–	–	–	–	–
CCC(C)(C)NC(=O)c1ccc2c(c1)S(=O)(=O)c1ccccc1C2=O	–	–	–	–	71
Cc1ccc(CSc2nncn3c2cc2sccc23)cc1	–	–	·	·	·
S=C(NCCc1ccccc1)N1CCc2ccccc2C1	–	–	–	41	–
CCN1CCN(c2cc(N3CCc4ccccc4C3)c(F)cc2[N+](=O)[O-])CC1	–	–	–	62	–
COc1ccc(C(=O)NCc2ccc3c(c2)CCN3C(=O)c2cccc(C)c2)cc1OC	–	·	·	·	·
CCc1ccc(CNC(=O)c2ccc(OC)c(OC3CCN(C(C)C)CC3)c2)nc1	–	–	–	42	–
Cc1cccc(C(=O)Nc2ccc(S(=O)(=O)N3CCC(c4nc5ccccc5s4)CC3)cc2)c1	–	–	·	·	·
O=C(COc1ccc(Cl)cc1)Nc1ccc2[nH]ncc2c1	–	–	–	34	–
COc1ccc2cc(CCNS(=O)(=O)c3ccc(C)cc3)c(=O)[nH]c2c1	–	–	·	·	·
CC1CCCN(CCOCCOc2ccc(Br)cc2Cl)C1 (stereo not drawn)	–	–	–	52	–
CCN(CC)CCNC(=O)c1ccc(Sc2ccc(Cl)cc2)c(NC(C)=O)c1	–	–	–	36	–
OCCN1CCN(CCCN2c3ccccc3Sc3ccc(Cl)cc32)CC1	–	–	–	86	–
COc1cc(NC(=O)Cn2c(=O)n(C(C)C)c(=O)c3oc4ccccc4c32)cc(OC)c1	–	–	·	·	·
SMILES	D2 PAM-1	D2 ag-1	D2 ag-2	D2 antagonist	D2 PAM-2
Cc1cc(NC(=O)c2cc(-c3ccco3)on2)nn1Cc1ccc(Cl)cc1	–	32	–	–	–
COCCn1c(=O)[nH]c2cc(C(=O)NCCCN3CCN(c4ccc(F)cc4)CC3)ccc2c1=O	–	34.5	–	58.0	–
Cc1nnc(N2CCC(C(=O)NCCC(C)C)CC2)c2nn(-c3ccc(Cl)cc3)c(C)c12	–	–	·	·	·
CCCNC(=O)CS(=O)(=O)Cc1nc(-c2ccccc2C)oc1C	–	–	–	39.5	–
Clc1ccc(CN2CCC(Cc3ccccc3)CC2)cc1	–	–	–	48	–
Cc1ccccc1C(=O)N1CCC(C(=O)N(CC(C)C)c2c(N)n(CC(C)C)c(=O)[nH]c2=O)CC1	–	–	–	–	–
COc1ccc(CCC(C)NCc2ccccc2OC)cc1 (stereo not drawn)	–	–	–	–	–

Screening results (PubChem)
